Assay results from PubChem BioAssay AID2428 (Vanderbilt High Throughput Screening Facility, 2010).
Results with a measured potency or affinity are listed apart. The source made the active and inactive calls.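 The calls were made as follows: active = compound whose fitted concentration response curve has an R squared above 0.5; inactive = the rest.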

These molecules were tested against Muscarinic acetylcholine receptor M3 (Homo sapiens) (UniProt P20309) (assay: potentiation of ACh response at M3 – cell-based, CHO-K1 hM3, Fluo-4 calcium, ACh EC20, selectivity assay for M1 PAM project, dose response (AID 2428)). Details: series mostly up to 30 µM.
Muscarinic acetylcholine receptor M3 (Homo sapiens), sequence (P20309 whole entry, looked up): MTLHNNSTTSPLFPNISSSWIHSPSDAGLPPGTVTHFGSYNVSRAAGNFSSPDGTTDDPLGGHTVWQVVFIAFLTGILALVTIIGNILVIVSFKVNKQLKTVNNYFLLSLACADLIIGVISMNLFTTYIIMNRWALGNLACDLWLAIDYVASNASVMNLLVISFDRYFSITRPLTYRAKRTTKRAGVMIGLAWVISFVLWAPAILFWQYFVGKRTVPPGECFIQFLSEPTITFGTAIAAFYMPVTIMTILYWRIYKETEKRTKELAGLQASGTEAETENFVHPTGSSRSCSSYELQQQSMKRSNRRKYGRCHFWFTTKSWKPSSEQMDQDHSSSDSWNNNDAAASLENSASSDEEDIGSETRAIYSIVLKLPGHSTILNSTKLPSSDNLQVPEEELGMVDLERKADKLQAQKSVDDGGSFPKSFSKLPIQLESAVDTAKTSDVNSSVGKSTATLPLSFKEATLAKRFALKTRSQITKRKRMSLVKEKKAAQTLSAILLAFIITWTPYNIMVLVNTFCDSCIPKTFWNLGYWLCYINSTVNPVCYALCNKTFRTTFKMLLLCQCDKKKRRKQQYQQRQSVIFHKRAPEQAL

Row | SMILES | outcome
1 | Cc1cc(NC(=O)CS(=O)(=O)c2cn(Cc3cccc(-c4ccn(C)n4)c3)c3ccccc23)no1 | inactive
2 | Cn1cc(-c2ccc(CN3C(=O)C(=O)c4ccccc43)c(F)c2)cn1 | inactive
3 | Cc1cc(NC(=O)CS(=O)(=O)c2cn(Cc3cccc(Cl)c3)c3ccccc23)no1 | inactive
4 | Cc1cc(NC(=O)CS(=O)(=O)c2cn(Cc3cccc(F)c3)c3ccccc23)no1 | inactive
5 | Cc1cc(NC(=O)CS(=O)(=O)c2cn(Cc3ccccc3Cl)c3ccccc23)no1 | inactive
6 | O=C1C(=O)N(Cc2ccc(Oc3ccccc3)cc2)c2ccc(OC(F)(F)F)cc21 | inactive
7 | Cn1cc(-c2cc(F)c(CN3C(=O)C(=O)c4ccccc43)c(F)c2)cn1 | inactive
8 | Cc1cc(NC(=O)CS(=O)(=O)c2cn(Cc3cc(Br)ccc3F)c3ccccc23)no1 | inactive
